Most compounds without a hit are left out; they make up all but 2.9% or so of the library.
KLK7 zymogen act: activates the human kallikrein-7 zymogen; P49862; activation, % at 7 µM; purified proKLK7, EDANS-DABCYL substrate fluorescence; 100% is mature enzyme control, 0% vehicle; actives 0.9% (n = 370,000);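 active = activation above the mean of all tested compounds plus 3 SD, computed per campaign excluding outliers beyond control limits, cut at about 13% in these data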
Target sequence (P49862 whole entry, looked up): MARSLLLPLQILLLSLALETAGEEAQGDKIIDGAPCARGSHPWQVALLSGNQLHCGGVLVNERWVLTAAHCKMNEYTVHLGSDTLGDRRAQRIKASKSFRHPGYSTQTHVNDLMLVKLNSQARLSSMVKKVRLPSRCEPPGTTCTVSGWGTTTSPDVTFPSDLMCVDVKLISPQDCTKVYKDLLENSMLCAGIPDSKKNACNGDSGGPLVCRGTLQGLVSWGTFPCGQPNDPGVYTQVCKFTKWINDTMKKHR
GAA850 FXN act: frataxin GAA850 promoter activation. AID 540364. activation, % at 6 µM. HEK293 lucGAA850 FXN promoter luciferase reporter, 24 h; percent of 10 µM SAHA response. actives 0.56% (n = 360,000);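 active = activation above the average of all compounds screened plus 3 SD, cutoff fixed separately per campaign, cut at about 7.5% in these data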;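 also: 0% = DMSO wells and 100% = 10 µM SAHA wells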
SMARCA2 activ: SMARCA2 function activation, primary screen. actives 1% (n = 370,000). MG213 cells, MMTV-luciferase reporter, dexamethasone, overnight. activation, % at 9.1 µM; in the data active = activation above about 7.8%;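 also: 0% = vehicle wells and 100% = reference activator wells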
FAS TE block: FAS thioesterase (human) inhibition. P49327. recombinant FAS-TE, OMFH fluorogenic substrate, fluorescence endpoint. inhibition, % at 15 µM. actives 0.67% (n = 360,000). AID 602261;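 active = compounds whose normalised, plate-corrected inhibition of enzyme fluorescence in the single-dose primary screen is 50% or more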;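 also: 0% = DMSO with enzyme and 100% = substrate without enzyme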
GAA30 counter: activates GAA30 frataxin promoter, counter-screen for GAA850 activators. shares compounds with GAA850 FXN act. HEK293 lucGAA30 FXN promoter luciferase, 24 h; DMSO = 0%, 5 µM ipriflavone = 100%. activation, % at 6 µM. actives 66% (n = 1,900);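 active = mean activation above the mean of solvent-only control wells plus 3 SD, cut at about 22% in these data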;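 also: counterscreen of GAA850 promoter hits where activity marks nonselective or luminescence artifacts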
GAA850 confirm: GAA850 FXN promoter activation confirmation. actives 86% (n = 1,900). activation, % at 6 µM. HEK293 lucGAA850 FXN promoter luciferase reporter, 24 h; 100% = activation by SAHA. shares compounds with GAA850 FXN act. AID 588351;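 active = mean activation above a set limit taken from the primary screen, cut at about 8% in these data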;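 also: 0% = DMSO wells and 100% = 10 µM SAHA wells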
FAS-TE conf: FAS thioesterase (human) inhibition, confirmation | shares compounds with FAS TE block | AID 624325 | actives 45% (n = 2,300) | recombinant FAS-TE, OMFH fluorogenic substrate, fluorescence | inhibition, % at 15 µM;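 active = compounds inhibiting the enzyme by at least 50% at 15 µM in any one of the replicates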;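 also: 0% = enzyme with DMSO only and 100% = wells lacking enzyme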
SMARCA2 act conf: SMARCA2 activation, confirmation screen. shares compounds with SMARCA2 activ. actives 30% (n = 3,500). AID 652260. activation, % at 9.1 µM. MG213 cells, MMTV-luciferase with dexamethasone, luminescence, overnight; MG213 cells expressing E1A, Rb sequestered; DMSO wells 0%, reference activator 100%;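 active = activation above its plate's cutoff, the mean activation of tested wells plus 3 SD, cut at about 7.9% in these data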
VP16 Luc act: GAL4-VP16 reporter activation counter-screen | HEK293 GAL4-VP16 pG5luc reporter, luciferase luminescence; scaled: DMSO wells 0%, SAHA wells 100% | actives 41% (n = 3,500) | activation, % at 9.1 µM | shares compounds with SMARCA2 activ | AID 686939;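 active = activation above the solvent-only control well mean plus 3 SD, averaged across control plates, cut at about 5.2% in these data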
proKLK7 act conf: proKLK7 activation, confirmation; shares compounds with KLK7 zymogen act; purified proKLK7, EDANS-DABCYL substrate fluorescence; scaled: vehicle 0, mature enzyme 100; activation, % at 7 µM; actives 68% (n = 3,200); AID 686949;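 active = activation, as change over the incubation, above the mean of all tested compounds plus 3 SD, cut at about 13% in these data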
EDANS-DABCYL int: counter-screen for kallikrein-7 activators: EDANS-DABCYL optical interference; shares compounds with KLK7 zymogen act; actives 80% (n = 3,200); EDANS-DABCYL substrate fluorescence interference, no enzyme, 4 h; solvent 0%, active enzyme control 100%; activation, % at 7 µM;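 active = activation above the all-compound mean plus 3 SD, ignoring values outside control-based bounds, cut at about 4.8% in these data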;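 also: value is the 4 h activation minus the activation read at time zero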
Active calls of the source: *; . = no result shown.

SMILES | KLK7 zymogen act | GAA850 FXN act | SMARCA2 activ | FAS TE block | GAA30 counter | GAA850 confirm | others
C=C(COC(C)=O)CC1CC(O)[C@]2(C)OC3CC4OC5C[C@]6(C)O[C@]7(C)CCC8OC9C[C@]%10(C)OC%11C(C)=CC(=O)OC%11CC%10OC9C[C@@H](C)C8OC7CC6O[C@]5(C)C/C=C\C4OC3CC2O1 (stereo partly specified) | . | 0 | . | 87* | . | .
Cc1ccccc1NC(=S)NC(NC(=O)CF)C(Cl)(Cl)Cl (stereo unspecified) | -1 | 3 | 9.2* | -7 | . | . | SMARCA2 act conf=3;VP16 Luc act=-1
C[C@]12CC[C@H](O)C[C@H]1CC[C@@H]1[C@@H]2CC[C@]2(C)C(=O)CC[C@@H]12 | -1 | 2 | -3 | -2 | . | .
O=C(Cc1ccc([N+](=O)[O-])cc1)N1CCN(Cc2ccc3c(c2)OCO3)CC1 | 0 | 1 | -2 | 9 | . | .
O=C1CC[C@@]2(O)[C@H]3Cc4ccc(O)c5c4[C@@]2(CCN3CC2CC2)C1O5 (stereo partly specified) | 0 | . | -6 | . | . | .
CCN[C@@H](C)Cc1cccc(C(F)(F)F)c1 | 0 | 14* | -5 | -4 | 12 | 6
CC(=O)OC1CC[C@]2(C#N)[C@H]3CC[C@]4(C)[C@H](C5C=CC(=O)O5)CCC4(O)C3CCC2(O)C1 (stereo partly specified) | 0 | -7 | 7.8* | -8 | . | .
c1ccc(C[n+]2ccccc2)cc1 | 0 | 1 | 0 | -9 | . | .
COc1ccc(CCNCc2cccn2C)cc1 | 0 | 0 | -2 | -3 | . | .
COc1c(C)cc(C(=O)C2CCCN(Cc3cccc(C)n3)C2)cc1C (stereo unspecified) | 0 | -2 | -3 | -2 | . | .
S=C=Nc1cccc(C2(N3CCCCC3)CCCCC2)c1 | 1 | -5 | 11* | -3 | . | .
CC(=O)OC1CC(OC2C(O)CC(OC3C(O)CC(OC4CCC5(C)C(CCC6C5CCC5(C)C(C7=CC(=O)OC7)CCC65O)C4)OC3C)OC2C)OC(C)C1OC1OC(CO)C(O)C(O)C1O (stereo unspecified) | 0 | -15 | -11 | -6 | . | .
COc1cc(C)c(CN2CC=C(c3ccc(F)cc3)CC2)cc1C | 0 | 0 | -2 | 15 | . | .
CN(C)[C@@H]1C(=O)C(C(N)=O)=C(O)[C@@]2(O)C(=O)C3=C(O)c4c(O)ccc(Cl)c4[C@@](C)(O)[C@H]3C[C@@H]12 | 13* | 13* | 0 | 1 | 41* | 15* | proKLK7 act conf=37*;EDANS-DABCYL int=35*
COc1ccc(-n2c(-c3ccc(C)cc3)nc3ccccc3c2=O)cc1 | 0 | 2 | 2 | 13 | . | .
O=C(N/N=C/c1c(O)n(CCc2ccccc2)c(=O)[nH]c1=O)c1ccccc1O | -1 | 5 | -3 | 20 | . | .
CN(C)P(=O)(C(Cl)=C(N1CCCCC1)N1CCCCC1)N(C)C | 0 | -2 | 19* | -9 | . | . | SMARCA2 act conf=39*;VP16 Luc act=-2
COc1ccc(NC(=S)NC(NC(=O)CF)C(Cl)(Cl)Cl)c([N+](=O)[O-])c1 (stereo unspecified) | 0 | -1 | -1 | -10 | . | .
NP(=O)(Oc1ccccc1Cl)Oc1ccccc1Cl | 0 | -1 | 1 | 75* | . | . | FAS-TE conf=85*
N#C/C(=C\c1ccc(O)cc1)C(=O)O (tested in a mixture with another compound) | 0 | -1 | 0 | -6 | . | .
COc1ccc(/C=C2/C(=O)NC(=O)N(C3CCCCC3)C2=O)cc1CSc1ccccn1 | 0 | . | 2 | . | . | .
Cc1ccc(-c2nc3ccc(Cl)cc3n2OC(=O)N(C)C)cc1 | 0 | 7.7* | 3 | 1 | 109* | 41*
CN(C)C(=O)Oc1ccc(-c2cn3cc(Cl)ccc3n2)cc1 | 0 | 5 | 8 | -3 | . | .
CC(=NNC(=S)N1CC2CCC(CC2)C1)c1nccs1 | 0 | 12* | -4 | -2 | -66 | 4
Cc1cc2c(cc1C)NP(=S)(c1ccccc1)N2 | -1 | -3 | 9.3* | 4 | . | . | SMARCA2 act conf=6;VP16 Luc act=8.3*
SMILES | KLK7 zymogen act | GAA850 FXN act | SMARCA2 activ | FAS TE block | GAA30 counter | GAA850 confirm | others
COc1ccc(C(=O)C2(C)N(O)C(C)C(c3cccs3)=[N+]2[O-])cc1 (stereo unspecified) | 0 | -2 | 1 | -4 | . | .
COc1cc2nc(CN3CC=C(c4ccccc4)CC3)[nH]c(=O)c2cc1OC | -1 | 22* | 14* | 4 | 77* | 61* | SMARCA2 act conf=7;VP16 Luc act=-1
CC(C)OC(=O)C1C(=O)NC2(C)CC1c1ccccc1O2 (stereo unspecified) | 0 | -1 | -2 | -4 | . | .
OC12ONC(c3ccccn3)C1N1CCC2CC1 (stereo unspecified) | 2 | 18* | 10.0* | -15 | 34* | 16* | SMARCA2 act conf=2;VP16 Luc act=1
COc1ccc(CN2Cc3cc(N4CCOCC4)ccc3-n3nncc3C2)cc1 | 0 | . | -2 | -5 | . | .
COC(=O)C(O)(c1ccc(NC(=O)NC2CCCCC2)cc1)C(F)(F)F (stereo unspecified) | 0 | 7 | 10* | -3 | . | . | SMARCA2 act conf=8;VP16 Luc act=5.2*
COc1ccc(CCn2c(O)c(C=Nc3ccccc3F)c(=O)[nH]c2=O)cc1OC | 0 | 1 | -1 | -4 | . | .
Nc1cc(Cl)c2nonc2c1[N+](=O)[O-] | 0 | 43* | -11 | 10 | 14 | 86*
C/C1=C\[C@@H](C)C/C=C/[C@H]2[C@@H]3O[C@]3(C)[C@@H](C)[C@H]3[C@H](Cc4c[nH]c5ccccc45)NC(=O)[C@]32C(=O)/C=C/C(=O)[C@@H]1O | . | 8.8* | . | 17 | -16 | 46*
Cc1[nH]c2ccc(OC(F)(F)F)cc2c1CCNCc1ccc(Cl)cc1 | 0 | 13* | -5 | 9 | 10 | 8.9*
